The record followed here is PubChem BioAssay (NCI).

Test systems include SR leukemia; OVCAR-8 ovarian; OVCAR-4 ovarian; SK-OV-3 ovarian; IGROV1 ovarian; OVCAR-3 ovarian; HS 578T breast; NCI/ADR-RES ovarian; T-47D breast; BT-549 breast; MDA-MB-435 melanoma; SW-620 colon; MCF7 breast; HCT-116 colon; HCC-2998 colon; KM12 colon; OVCAR-5 ovarian.
Test in all cases: NCI-60 one-dose screen, 48 h (100 = growth as untreated, 0 = no growth, -100 = all killed)
What all share (details): 10 µM

This is part of a sample that, as a whole, favours compounds with a hit. Of some 83,000 tested, about 20% had one in any assay.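 48-hour exposure, single concentration, 96-well plates; percent growth endpoint where 0 means no net growth. Active: below 10.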 A number with no mark means an inactive call. Calls of active or inactive are those of the source.

With `COC(=O)c1cnc2c(c1)Oc1ccccc1-c1ccnn1-2`, the growth with SR leukemia is 85%; in the assay with OVCAR-8 ovarian, 91.9%; with OVCAR-4 ovarian, 103%; in the assay on SK-OV-3 ovarian it was 95.4%; in the assay with IGROV1 ovarian, 95.7%; in the assay on OVCAR-3 ovarian, 114%. Moreover, the growth was 93.7% in the assay on HS 578T breast; 105% with NCI/ADR-RES ovarian; 84.4% in the assay on T-47D breast; 102% with BT-549 breast; 99.5% with MDA-MB-435 melanoma; 99.4% in the assay on SW-620 colon. Moreover, the growth in the assay with MCF7 breast was 96.3%; in the assay with HCT-116 colon, 92.1%; in the assay with HCC-2998 colon it was 99.7%; in the assay on KM12 colon it was 109%.

As to `COc1cc(CSc2nc3ccc(Cl)cc3c(=O)n2Cc2ccccc2)cc(OC)c1OC`, the growth in the assay on SR leukemia is 23.1%; in the assay on OVCAR-8 ovarian, 53%; with OVCAR-5 ovarian it was 46.7%; in the assay on OVCAR-4 ovarian, 52%; in the assay on SK-OV-3 ovarian, 24.4%; with IGROV1 ovarian, 35.3%. Also, the growth is -0.909% (active) in the assay with OVCAR-3 ovarian; 30.5% in the assay on HS 578T breast; 14% in the assay on NCI/ADR-RES ovarian; 33.9% in the assay on T-47D breast; 21.7% in the assay on BT-549 breast; 1.84% (active) in the assay on MDA-MB-435 melanoma. Further, the growth is 28.7% in the assay with SW-620 colon; 14.3% with MCF7 breast; 20.8% with HCT-116 colon; 50.1% in the assay with HCC-2998 colon; 23.7% in the assay on KM12 colon.

For `COc1ccc2nc(/C=C/c3ccc(N(C)C)cc3)sc2c1`, the growth in the assay on SR leukemia is 86.1%; in the assay with OVCAR-8 ovarian, 115%; in the assay on OVCAR-5 ovarian, 97.4%; with OVCAR-4 ovarian, 107%; in the assay with SK-OV-3 ovarian it was 197%; with IGROV1 ovarian, 82.5%. Besides, the growth was 103% in the assay on OVCAR-3 ovarian; 102% with HS 578T breast; 93.1% in the assay on NCI/ADR-RES ovarian; 300% with T-47D breast; 104% with BT-549 breast; 90.3% in the assay on MDA-MB-435 melanoma. Besides, the growth in the assay with SW-620 colon is 93.6%; in the assay with MCF7 breast, 96.6%; with HCT-116 colon, 105%; with KM12 colon, 104%.

In the case of `O=[N+]([O-])c1ccc(-c2nc(Cl)c3c(n2)CCCC3)o1`, the growth in the assay on SR leukemia was 44.7%; in the assay with OVCAR-8 ovarian, 85%; in the assay with OVCAR-5 ovarian, 103%; with OVCAR-4 ovarian it was 89.6%; with SK-OV-3 ovarian, 108%; in the assay on IGROV1 ovarian, 89.3%. The growth is 108% with OVCAR-3 ovarian; 86.8% in the assay on HS 578T breast; 89.9% in the assay with T-47D breast; 83.1% in the assay with BT-549 breast; 87.6% in the assay with MDA-MB-435 melanoma; 56.8% in the assay with SW-620 colon. In addition, the growth in the assay on MCF7 breast is 46.9%; with HCT-116 colon it was 55.2%; in the assay on HCC-2998 colon, 92.4%; in the assay with KM12 colon, 96.5%.

Turning to `Nc1ccc(Sc2ccc3c4c2cccc4c(=O)n2c4ccccc4nc32)cc1`, the growth in the assay with SR leukemia is 16.1%; with OVCAR-8 ovarian it was 50.7%; in the assay on OVCAR-5 ovarian, 85.8%; with OVCAR-4 ovarian it was 74%; in the assay on SK-OV-3 ovarian, 53.9%; in the assay on IGROV1 ovarian, 34.5%. The growth with OVCAR-3 ovarian was 77.8%; in the assay on NCI/ADR-RES ovarian, 56.6%; in the assay with T-47D breast it was 39.6%; in the assay on BT-549 breast, 59.1%; in the assay with MDA-MB-435 melanoma, 80.2%; in the assay with SW-620 colon, 46.3%. For the same molecule, the growth in the assay on MCF7 breast was 23.6%; in the assay on HCT-116 colon, 46.8%; in the assay on HCC-2998 colon, 80.7%; in the assay on KM12 colon, 73.6%.

Regarding `O=C(CCc1ccccc1)N1CCN(C(=O)CCc2ccccc2)CC1`, the growth with SR leukemia was 94.3%; in the assay on OVCAR-8 ovarian, 96%; in the assay with OVCAR-5 ovarian, 110%; in the assay on OVCAR-4 ovarian it was 101%; in the assay on SK-OV-3 ovarian, 115%; in the assay with IGROV1 ovarian it was 99.7%. Further, the growth in the assay on OVCAR-3 ovarian is 118%; in the assay with HS 578T breast, 100%; in the assay on NCI/ADR-RES ovarian it was 108%; in the assay with T-47D breast, 108%; in the assay with BT-549 breast, 105%; with MDA-MB-435 melanoma it was 106%. For the same molecule, the growth is 109% in the assay on SW-620 colon, 95.7% in the assay on MCF7 breast, 99.6% in the assay on HCT-116 colon and 111% in the assay on KM12 colon.

Regarding `O=C(c1ccc(Cl)cc1)c1no[n+]([O-])c1C(=O)c1ccc(Cl)cc1`, the growth is -18.5% (active) in the assay on SR leukemia; 30.1% in the assay with OVCAR-8 ovarian; 105% in the assay with OVCAR-5 ovarian; 92.5% in the assay on OVCAR-4 ovarian; 105% with SK-OV-3 ovarian; -35.8% (active) with IGROV1 ovarian. The growth in the assay with OVCAR-3 ovarian was 43.2%; with HS 578T breast it was 109%; in the assay with NCI/ADR-RES ovarian it was 82.7%; in the assay with T-47D breast, 89.6%; in the assay on BT-549 breast, 98.7%; in the assay with MDA-MB-435 melanoma, 89.8%. Besides, the growth in the assay on SW-620 colon is 44.2%; in the assay with MCF7 breast it was 92.1%; with HCT-116 colon, 49%; in the assay with HCC-2998 colon, 113%; in the assay on KM12 colon, 88.5%.

As to `O=C(O)CNS(=O)(=O)c1ccc(OCCOc2ccc(S(=O)(=O)NCC(=O)O)cc2)cc1`, the growth was 103% in the assay on SR leukemia; 102% with OVCAR-8 ovarian; 115% in the assay on OVCAR-4 ovarian; 103% in the assay on SK-OV-3 ovarian; 106% with IGROV1 ovarian; 103% in the assay on OVCAR-3 ovarian. The growth with HS 578T breast is 99.4%; with NCI/ADR-RES ovarian, 103%; in the assay on T-47D breast, 93.5%; in the assay on BT-549 breast, 105%; with MDA-MB-435 melanoma it was 113%; in the assay on SW-620 colon, 103%. Also, the growth with MCF7 breast was 98.6%; in the assay with HCT-116 colon it was 103%; in the assay on HCC-2998 colon, 98.1%; in the assay on KM12 colon it was 99.5%.
